The list is not random: actives were taken first. Their share in the collection is about 3.3%.
HTT ATP protect – qHTS Multiplex Assay to Identify Dual Action Probes in a Cell Model of Huntington: Cytoprotection (ATP); PC12 HTT-Q103 induced, cytoprotection, ATP luminescence, 40 h; Potency, µM (doses to about 56.4 µM), inactives show cytoprotection (ATP increase), most hits filed as activators; 230,000 compounds, 0.14% hits; AID 1471, 2008; further: potency means the concentration at half of the fitted maximal effect; % of control where 0% means no effect; nearly all actives have a fitted effect of over 45% in size
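Huntington model: PC12 line, ecdysone-inducible HTTQ103 exon1–GFP, tebufenozide 100 nM. Test articles in a dose series. Endpoint luminescence from cellular ATP.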
NPSR antagonist – qHTS Assay for Antagonists of the Neuropeptide S Receptor: cAMP Signal Transduction; 220,000 compounds, 1% hits; Q6W5P4; Potency, µM (doses to about 38.3 µM), inactives show at the top dose activity change, negative = inhibition, most hits filed as inhibitors; CHO-NPSR cells, cAMP TR-FRET, antagonist mode; further: potency means the concentration at half of the fitted maximal effect; on the % scale 0 is the no-effect control and ±100 the full control effect; nearly all actives have a fitted effect of over 50% in size
Target sequence (Q6W5P4 whole entry, looked up): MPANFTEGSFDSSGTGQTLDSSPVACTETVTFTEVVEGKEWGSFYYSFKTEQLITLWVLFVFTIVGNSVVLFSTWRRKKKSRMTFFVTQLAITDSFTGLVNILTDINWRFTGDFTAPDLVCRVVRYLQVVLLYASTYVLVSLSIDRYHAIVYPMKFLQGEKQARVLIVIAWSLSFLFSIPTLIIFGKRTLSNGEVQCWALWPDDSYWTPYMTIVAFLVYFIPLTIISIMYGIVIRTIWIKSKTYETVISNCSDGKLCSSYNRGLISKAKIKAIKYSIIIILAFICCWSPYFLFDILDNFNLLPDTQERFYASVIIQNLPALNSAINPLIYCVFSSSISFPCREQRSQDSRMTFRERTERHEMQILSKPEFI
HttQ103 aggreg – qHTS Multiplex Assay to Identify Dual Action Probes in a Cell Model of Huntington: Aggregate Formation (GFP). 220,000 compounds, 1.1% hits. Potency, µM (top dose mostly 46.1 µM), without a hit: at the highest dose activity change, negative = inhibition, most hits filed as inhibitors. PC12 HttQ103-GFP aggregates, Acumen cytometry, 40 h; further: potency means the concentration at half of the fitted maximal effect; on the % scale 0 is the no-effect control and ±100 the full control effect; nearly all actives have a fitted effect of over 60% in size
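Steps: seed 1500 PC12 HTTQ103-GFP cells/well; add tebufenozide, 100 nM final; add compound titration; add ATPLite reagent; quantify GFP aggregates by laser scanning cytometry.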
ALOX12 inhib – qHTS Assay for Inhibitors of 12-hLO (12-human lipoxygenase). purified 12-hLO, xylenol orange hydroperoxide absorbance. Potency, µM (highest dose often 57.1 µM), inactives show top-dose activity change, negative = inhibition, usual class: inhibitors. 150,000 compounds, 0.12% hits. AID 1452, 2008; further: potency means the concentration at half of the fitted maximal effect; on the % scale 0 is the no-effect control and ±100 the full control effect; nearly all actives have a fitted effect of over 55% in size
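Hydroperoxide output read as Fe(III)-xylenol orange absorbance, 573-to-405 nm ratio, after 30 min reaction with 40 uM arachidonic acid. Enzyme: 150 nM purified human 12hLO, 15 min compound preincubation; 25 mM Hepes pH 7.0, room temperature.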
PNC assembly inh – High Content Assay for Compounds that inhibit the Assembly of the Perinucleolar Compartment. activity change (PNC), negative = inhibition, % at 10 µM. 140,000 compounds, 3.1% hits. PC3M PTB-GFP, PNC prevalence imaging, 16 h; stronger effect = lower value. AID 2417, 2010;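 active means readout at or below -70, meaning at least 70% loss of cells showing the perinucleolar compartment, a nuclear body marking cancer cells; inconclusive means readout between -30 and a set limit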;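 further: plate controls were DMSO wells for no effect and camptothecin positive control wells for full effect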
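PC3M cells stably expressing PTB-GFP, 750–1000 cells/well, treated 16 h at 37 °C with compound (23 nl of library stock), in duplicate. After paraformaldehyde fixation and Hoechst stain, imaged at 20x; PNC prevalence scored by image analysis.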
IMPase cell inh – qHTS Assay for Identifying the Cell-Membrane Permeable IMPase Inhibitors | CHO-M1 cells, IP1 accumulation, HTRF TR-FRET ratio | inhibition (IP1 accumulation), % at 46.1 µM | 120,000 tested, under 10 active | Inositol monophosphatase 1 (Rattus norvegicus), P97697 | AID 901, 2007; active means well fitted curve in the direction sought with a large enough effect in the signal ratio, not every such curve was filed as active; inconclusive means small, poorly fitted or top-dose-only effect, or a change in a side signal; inactive means no such curve, though single readings can be large or run the other way; the % refers to the signal ratio;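 further: cells stimulated with carbachol in lithium chloride buffer; plate controls were DMSO basal wells for no effect and reference inhibitor wells for full effect; higher means more IMPase inhibition seen as more IP1 and lower FRET ratio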
Target sequence (P97697 whole entry, looked up): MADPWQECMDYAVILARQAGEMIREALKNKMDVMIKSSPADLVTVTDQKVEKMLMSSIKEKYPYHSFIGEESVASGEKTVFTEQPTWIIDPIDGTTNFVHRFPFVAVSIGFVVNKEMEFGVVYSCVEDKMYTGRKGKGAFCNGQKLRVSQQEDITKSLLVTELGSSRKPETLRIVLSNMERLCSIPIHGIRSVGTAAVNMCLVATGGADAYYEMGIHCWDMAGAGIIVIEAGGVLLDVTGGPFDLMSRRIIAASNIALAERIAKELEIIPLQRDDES
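The IP-One HTRF competitive assay in carbachol-stimulated CHO-M1 cells quantifies cellular IP1. Compounds spanned up to 46 uM final, and activity is expressed as AC50 from concentration-response fits of the ratio and donor data.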
The depositor's hits bear a star; [ ] = remark or other dose. Unless noted, the call rests on the fitted dose curve; in most records, active means well fitted curve in the direction sought with a large enough effect; inconclusive means small, poorly fitted or top-dose-only effect, or another doubt; inactive means no such curve, though single readings can be large; an effect the other way counts as inactive or inconclusive.

Results for COc1ccc(C2C3=C(CC(C)(C)CC3=O)Nc3c2c(=O)[nH]c(=O)n3Cc2ccccc2)cc1OC (stereo not drawn) ?
HTT ATP protect: 28%[10 µM]; NPSR antagonist: -9%[46.1 µM]; HttQ103 aggreg: 1%; ALOX12 inhib: 2%; PNC assembly inh: -85*; IMPase cell inh: 4

What do the screens show for `CC(C)=CC[C@@H](O)C1=CC(=O)c2c(O)ccc(O)c2C1=O`?
HTT ATP protect: -89%

What do the screens show for `CNC(=S)/N=C/NOCc1ccc(Cl)cc1Cl`?
HTT ATP protect: -33%[10 µM]; NPSR antagonist: -20%; HttQ103 aggreg: 7.9µM*

What do the screens show for `Nc1ncnc2nc(-c3ccc(C[P+](c4ccccc4)(c4ccccc4)c4ccccc4)cc3)[nH]c12`?
HTT ATP protect: 0%[10 µM]; ALOX12 inhib: 3%[11.4 µM]

Results for COc1cccc(C(=O)NN/C(C)=C/C(=O)C(F)(F)C(F)(F)C(F)(F)F)c1 ?
HTT ATP protect: -29%[10 µM]; NPSR antagonist: 21%; HttQ103 aggreg: inconclusive; ALOX12 inhib: -1%; PNC assembly inh: -9

What do the screens show for `Cc1ccc(S(=O)(=O)Oc2cc(S(=O)(=O)O)cc3cc(S(=O)(=O)O)cc(N)c23)cc1`?
HTT ATP protect: -2%[10 µM]; ALOX12 inhib: 3%[11.4 µM]

How did COc1ccc(N2CC(C(=O)NCc3cccnc3)CC2=O)cc1 (stereo not drawn) do in these assays?
HTT ATP protect: 9%[10 µM]; NPSR antagonist: inconclusive; HttQ103 aggreg: 5%; ALOX12 inhib: 0%; PNC assembly inh: -98*; IMPase cell inh: -4

How did Cc1ccccc1NC(=O)c1cc(C(=O)c2cc(Cl)ccc2O)cn(-c2ccccc2C)c1=O do in these assays?
HTT ATP protect: 34%[10 µM]; NPSR antagonist: -16%; HttQ103 aggreg: 16µM*; ALOX12 inhib: -3%; PNC assembly inh: 22

What do the screens show for `C[C@H](c1ccccc1)N1C(=O)[C@H]2[C@@H]3[C@H](O)[C@H](O)CC(=O)[C@H]3CC[C@H]2C1=O`?
HTT ATP protect: 0%[10 µM]

What do the screens show for `CC(C)CNC(=O)c1cccc(NC(=O)c2ccc(Cl)c([N+](=O)[O-])c2)c1`?
NPSR antagonist: -12%; HttQ103 aggreg: -14%; ALOX12 inhib: -3%; PNC assembly inh: -89*

What do the screens show for `CCN1C(=O)CC(N2CCN(c3ccc(C(=O)c4ccccc4)cc3)CC2)C1=O` (stereo not drawn)?
HTT ATP protect: -6%; NPSR antagonist: inconclusive; HttQ103 aggreg: 11µM*; ALOX12 inhib: -6%; PNC assembly inh: 8; IMPase cell inh: 4

How did CCOC(=O)c1c(NC(=O)CSc2nncs2)sc(C)c1C do in these assays?
HTT ATP protect: -3%; NPSR antagonist: -12%[46.1 µM]; HttQ103 aggreg: -11%; ALOX12 inhib: -6%; PNC assembly inh: -1; IMPase cell inh: 6

How did CCc1ccc(N2CC(C(=O)OCC(=O)NC3CCS(=O)(=O)C3)CC2=O)cc1 (stereo not drawn) do in these assays?
HTT ATP protect: 34%[10 µM]; NPSR antagonist: -8%[46.1 µM]; HttQ103 aggreg: 1%; ALOX12 inhib: 2%; PNC assembly inh: -100*; IMPase cell inh: -3

Results for CC(NC(=O)CCSCCC(=O)NC(C)c1ccccc1)c1ccccc1 (stereo not drawn) ?
HTT ATP protect: 26%[10 µM]; NPSR antagonist: 1%; HttQ103 aggreg: -5%; ALOX12 inhib: 2%; PNC assembly inh: inconclusive

What do the screens show for `COc1ccccc1/C=C1\S/C(=N/NC(=O)c2cccc(Br)c2)NC1=O`?
HTT ATP protect: -84%; NPSR antagonist: -27%[46.1 µM]; HttQ103 aggreg: 10µM*; ALOX12 inhib: -25%; PNC assembly inh: inconclusive; IMPase cell inh: 3

What do the screens show for `O=c1[nH]c2ccc(Br)cc2c(-c2ccccc2)c1N1CCOCC1`?
HTT ATP protect: -21%[10 µM]; NPSR antagonist: -18%[46.1 µM]; HttQ103 aggreg: 14%; ALOX12 inhib: -5%; PNC assembly inh: 1; IMPase cell inh: 4

How did COc1cccc(Cn2c(=O)c(C)nc3cnc(OCc4ccccc4)nc32)c1 do in these assays?
HTT ATP protect: -55%; ALOX12 inhib: -6%

Results for NC(=NCCCCCCN=C(N)/N=C(\N)Nc1ccc(Cl)cc1)/N=C(\N)Nc1ccc(Cl)cc1 ?
HTT ATP protect: -98%; HttQ103 aggreg: 14µM*; ALOX12 inhib: -28%; IMPase cell inh: 4[20.6 µM]

Results for Cc1cc([N+](=O)[O-])cc(C)c1OCC(=O)N/N=C/c1ccc(OC(=O)c2ccccc2Br)cc1 ?
HTT ATP protect: -3%[10 µM]; NPSR antagonist: 1%; HttQ103 aggreg: 20%; ALOX12 inhib: -1%; PNC assembly inh: 62

How did COc1ccc(NC(=O)N2CCCC3(CCN(S(=O)(=O)c4ccccc4)CC3)C2)cc1 do in these assays?
HTT ATP protect: -1%; ALOX12 inhib: -2%

Results for CCOC(=O)c1ccc(NC(=S)N2CCN(CCNC3=CC(=O)CC(C)(C)C3)CC2)cc1 ?
HTT ATP protect: -4%; NPSR antagonist: 3%; HttQ103 aggreg: 5%

Results for O=C(c1cc(C(F)(F)F)cc(C(F)(F)F)c1)N1CCC2(CC1)CCN(c1ccncc1)CC2 ?
HTT ATP protect: -19%; ALOX12 inhib: 1%

How did CC(=O)OC[C@@]12C(=O)[C@@H](O)[C@@H](C)[C@]3(C[C@@H](c4ccoc4)O[C@@H]3OC(C)=O)[C@H]1CCC[C@]21CO1 do in these assays?
HTT ATP protect: 18%

Results for O=C(CSc1nccn1-c1ccccc1)c1ccc(Cl)cc1 ?
HTT ATP protect: -22%; NPSR antagonist: -16%[46.1 µM]; HttQ103 aggreg: -1%; ALOX12 inhib: 1%; PNC assembly inh: -100*; IMPase cell inh: 13

What do the screens show for `CCCCOC(=O)Nc1cccc(C(C)=O)c1`?
HTT ATP protect: -6%; NPSR antagonist: -1%[46.1 µM]; HttQ103 aggreg: 7%; ALOX12 inhib: -5%; PNC assembly inh: inconclusive; IMPase cell inh: 7

What do the screens show for `CCOC(=O)Cc1csc(Nc2ccc(Cl)cc2)n1`?
HTT ATP protect: 5%[1.9 µM]; NPSR antagonist: 26%; HttQ103 aggreg: -7%; ALOX12 inhib: 2%; PNC assembly inh: 2; IMPase cell inh: 6

What do the screens show for `CCn1c(O)c(N=NC(=O)CNC(=O)/C=C/c2ccco2)c2ccccc21`?
HTT ATP protect: 0%[10 µM]; NPSR antagonist: -5%[46.1 µM]; HttQ103 aggreg: 17%; ALOX12 inhib: 0%; PNC assembly inh: -92*; IMPase cell inh: 11

How did Cc1ccc(-c2cc(-c3ccc(C)o3)nc(N)c2C#N)cc1 do in these assays?
HTT ATP protect: -4%[0.074 µM]; NPSR antagonist: inconclusive; HttQ103 aggreg: inconclusive; ALOX12 inhib: 16µM*; PNC assembly inh: 7; IMPase cell inh: -3

Screens as filed in PubChem.
